# Compound activity (PubChem BioAssay)
# HCV inhibitor – qHTS Assay for Inhibitors of Hepatitis C Virus (HCV); Huh7.5.1 HCVcc-Cre infection, luciferase reporter, 44 h; Potency, µM (series often up to 41.8 µM), for the others: at the highest dose activity change, negative = inhibition, actives largely listed as inhibitors; 3.4% of 340,000 active; AID 651820, 2012; also: potency is read from the fitted curve at half-maximal effect
#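 1,000 cells/well; 4 h culture; + compound; + HCVcc-Cre (~0.5 moi); 44 h; luciferase substrate, RT 15 min; read 15 sec.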
# AmpC no deterg – qHTS Inhibitors of AmpC Beta-Lactamase (assay without detergent) | 0.52% of 330,000 active | Potency, µM (top dose mostly 57.1 µM), inactives show top-dose activity change, negative = inhibition, most hits filed as inhibitors | AmpC nitrocefin hydrolysis, absorbance 480 nm, 0.0001% Triton | P00811;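 also: potency is read from the fitted curve at half-maximal effect; plate controls were no compound for no effect and no enzyme for full effect; nearly all actives have a fitted effect of over 20% in size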
# Target sequence (P00811 whole entry, looked up): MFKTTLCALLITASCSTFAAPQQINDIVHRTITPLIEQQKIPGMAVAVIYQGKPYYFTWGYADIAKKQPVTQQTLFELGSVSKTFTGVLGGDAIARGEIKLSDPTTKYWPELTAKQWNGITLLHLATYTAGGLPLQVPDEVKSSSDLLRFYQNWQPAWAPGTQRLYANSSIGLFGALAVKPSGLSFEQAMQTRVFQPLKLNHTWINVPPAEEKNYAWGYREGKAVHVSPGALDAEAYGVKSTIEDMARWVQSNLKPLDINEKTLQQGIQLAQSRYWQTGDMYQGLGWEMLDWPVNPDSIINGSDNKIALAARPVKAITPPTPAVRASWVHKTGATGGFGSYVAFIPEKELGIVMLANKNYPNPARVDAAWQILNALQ
#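 20 mM phosphate pH 7.0 + 0.01% (detergent screen) or 0.0001% Triton X-100; 5.3 nM AmpC reagent; cpd preinc 15 min RT; nitrocefin (800 uM stock) to start; A480 q20 s × 4 min; Activity was normalised to no-enzyme and no-compound control wells.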
# FMDV inh – High Throughput Screening for Foot and Mouth Disease Virus Antivirals | Potency, µM (titrated, usually from 57.9 µM), inactives show at the highest dose activity change, negative = inhibition, usual class: inhibitors | FMDV antiviral cell-based qHTS | 1.2% of 410,000 active | AID 1159524, 2015; calls by dose curve; tested in HEK293T cells; also: read-out not given here; potency is read from the fitted curve at half-maximal effect; nearly all actives have a fitted effect of over 45% in size
# HCMV inh – qHTS Assay for inhibitors of the human cytomegalovirus (HCMV); 4.5% of 410,000 active; activity change, negative = inhibition, % at 57.5 µM; AID 1259415, 2018; HFF cells, HCMV-luciferase reporter, 72 h; stronger effect = lower value; in the data active = activity change below about -60%; inconclusive = no clear call, values can overlap the other calls; inactive = above about -39%
#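 Inhibition of viral replication was scored as loss of reporter luminescence in HFFs infected with HCMV-luciferase (MOI 1 PFU/cell) for 72 h; compounds tested at 2 doses, normalized to buffer and Salinomycin controls.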
# AmpC inh detg – qHTS Inhibitors of AmpC Beta-Lactamase (assay with detergent). P00811. AmpC hydrolysis of nitrocefin, absorbance 480 nm, 0.01% Triton. Potency, µM (top dose mostly 114 µM), for inactives: top-dose activity change, negative = inhibition, most hits filed as inhibitors. 0.041% of 370,000 active. AID 485294, 2010;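 also: potency is read from the fitted curve at half-maximal effect; 0% = no-compound wells and -100% = no-enzyme wells; nearly all actives have a fitted effect of over 25% in size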
#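 20 mM phosphate pH 7.0 + 0.01% (detergent screen) or 0.0001% Triton X-100; 5.3 nM AmpC reagent; cpd preinc 15 min RT; nitrocefin (800 uM stock) to start; A480 q20 s × 4 min; Activity was normalised to no-enzyme and no-compound control wells.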
# Starred values were filed as active, the others as inactive; ? = inconclusive; nt = no result shown; + = active, no number; ! = repeats disagree. This is a sample that favours compounds with a hit; in the whole collection about 7.3% have one here. Unless noted, calls follow the shape of the dose curve; as a rule, active = well fitted curve in the direction sought with a large enough effect; inconclusive = small, poorly fitted or top-dose-only effect, or another doubt; inactive = no such curve, though single readings can be large; an effect the other way counts as inactive or inconclusive. Unless noted, % is scaled to controls: 0 for no effect and ±100 for the full control effect.
SMILES,HCV inhibitor,AmpC no deterg,FMDV inh,HCMV inh,AmpC inh detg
COC(=O)c1c(C)oc(C)c1S(=O)(=O)NCc1cccs1,9.2%,-4.4%,78.2%,-60.3*,3.1%
Cc1cccc(OCC(=O)Nc2ccc(N3CCN(C(=O)c4ccccc4)CC3)cc2)c1C,?,1.0%,14.1µM*,13.8,-6.8%
CCOc1ccc(NC(=O)c2cc(F)c(F)cc2Cl)cc1OCC,-23.3%,-2.6%,0.9%,-97.8*,4.6%
Fc1ccc(-n2nnnc2-c2ccccc2Cl)cc1,20.6%,-15.1%,-6.7%,-66.7*,-2.6%
CC1=CC(C)(C)Nc2ccc(OC(=O)C(C)N3C(=O)c4ccccc4C3=O)cc21 (centres undefined),?,?,28.2µM*,-73.7*,?
COc1ccc(-c2nc3n(c(=O)c2C#N)CCS3)cc1,-12.4%,-24.5%,17.0%,-12.8,9.0%
O=C(C1CC12CCN(Cc1cccc3cccnc13)CC2)N1CCN(Cc2cccs2)CC1 (centres undefined),nt,nt,-8.8%,nt,nt
COc1ccc(Nc2nccc3c2cc(-c2ccccc2OC)n3C)cc1OC,nt,nt,nt,-90.3*,nt
COc1ccc(C2=NCCn3nc4cc([N+](=O)[O-])ccc4c32)cc1,?,1.1%,8.9%,-26.3,5.0%
CC(=O)c1cccc(S(=O)(=O)Nc2cccc(S(=O)(=O)NC3=NCCC3)c2)c1,7.2%,-16.3%,50.6%,-84.2*,?
Cc1ccc(C2=N/C(=C/c3cccs3)C(=O)N2Nc2ccccc2)cc1,11.2µM*,-8.0%,-6.6%,-5.7,1.2%
COc1ccc(/C=C2/N=C(SCC(=O)Nc3cc(C)on3)N(c3ccccc3)C2=O)cc1,4.9%,-10.4%,-11.7%,-6.3,?
Cc1c(/C=C/C(=O)c2ccc(C(C)C)cc2)cnn1C,31.6µM*,48.9%,-1.2%,-87.1*,-2.8%
CC(NC=O)c1nc2ccccc2n1CCc1ccccc1 (centres undefined),7.7%,0.9%,4.3%,-7.2,-3.8%
CCN(CC)CCN(C(=O)c1cc2c(ccc3ccccc32)oc1=O)c1nc2cc3c(cc2s1)OCCO3,-23.4%,84.2%,-1.9%,-98.3*,-13.2%
CCC(=O)N1CCc2cc(S(=O)(=O)Nc3ccc4c(c3)OCCO4)ccc21,2.82µM*,-33.0%,-13.3%,-86.5*,-5.5%
CC(C)(O)C#Cc1ccc(CNC[C@H]2O[C@@H](n3cnc(C(N)=O)n3)[C@H](O)[C@@H]2O)s1,13.9%,nt,-23.7%,-25.0,nt
Fc1cccc(F)c1/C=N/NC(=S)Nc1cccnc1,?,-25.8%,7.4%,?,?
O=C(Nc1ccc(Oc2ccccc2)cc1)C1CCN(S(=O)(=O)c2ccccc2)CC1,nt,nt,?,-82.4*,-6.1%
Cc1ccc(-n2c(-c3ccco3)nc3c(cnn3-c3ccccc3Cl)c2=O)cc1,nt,nt,-23.5%,-15.6,0.2%
Nc1nc(=S)c2ncn([C@@H]3O[C@H](CO)[C@@H](O)[C@H]3O)c2[nH]1,2.24µM*,-10.7%,-29.5%,-88.7*,-13.0%
O=C(CN1Cc2ccccc2OC(c2ccsc2)C1)N1CCC(c2nc3ccccc3[nH]2)CC1 (centres undefined),nt,nt,8.4%,nt,nt
Cc1ccc(C(=O)N/N=C\c2ccc([N+](=O)[O-])s2)cn1,-5.1%,-14.2%,?,?,?
Cc1ccc(S(=O)(=O)c2nc(S(=O)(=O)c3ccc(C)cc3)c(N3CCN(CCO)CC3)s2)cc1,?,249.2%,6.3%,-107.5*,7.3%
CCc1ccc(-c2[nH]nc3nc(-c4ccc(OC)cc4)cc(C(=O)NCCc4ccc(OC)c(OC)c4)c23)cc1,nt,nt,?,-91.4*,1.4%
SMILES,HCV inhibitor,AmpC no deterg,FMDV inh,HCMV inh,AmpC inh detg
Cc1c(C(=O)Nc2ccc(S(=O)(=O)NCC3CCCO3)cc2)cccc1[N+](=O)[O-] (centres undefined),?,-19.9%,26.8%,-29.2,2.2%
Cc1ccc(-c2nnc(SCCC(=O)N3CCOCC3)o2)cc1,15.3%,9.1%,1.4%,-100.5*,-1.1%
C/C(=N\NC(=O)c1cccc(N/N=C(\C)c2ccco2)c1)c1ccco1,-18.9%,-52.3%,8.0%,-21.5,1.2%
Cn1c(=O)oc2cc(S(=O)(=O)N3CCC(C(=O)N4CCN(c5ccccc5)CC4)CC3)ccc21,4.6%,-12.3%,?,?,-11.0%
COc1ccc(N(CC(=O)Nc2cccc(N(C)S(C)(=O)=O)c2)S(=O)(=O)c2ccc(C)cc2)cc1,?,-3.0%,25.8%,-30.2,-9.2%
COc1ccc(C(=O)NCc2nnc(SC)n2-c2ccccc2C)c(OC)c1OC,nt,nt,-17.7%,nt,nt
CCN(CC)S(=O)(=O)c1cccc(C(=O)Nc2ccc3c(c2)OCO3)c1,?,-32.3%,-8.1%,11.5,?
CC(C)NC(=O)CSc1nc(Cc2cccs2)nc2ccccc12,-25.8%,-12.9%,nt,-81.3*,-2.0%
Cc1nn(C)c(Cl)c1C(=O)NC(C(=O)O)c1ccccc1 (centres undefined),18.4%,-17.9%,-3.7%,-31.8,2.1%
O=C(Nc1cccc(S(=O)(=O)N2CCCCC2)c1)c1ccc(Cl)nc1,?,-17.6%,14.1µM*,?,nt
O=C(NC1CCCCC1)c1ccc(S(=O)(=O)NCc2cccnc2)cc1,-22.5%,-14.1%,-15.9%,-60.8*,-22.6%
Cc1ccc(-n2ncc3c(N4CCN(Cc5ccccc5)CC4)ncnc32)cc1Cl,nt,nt,12.6µM*,-31.7,-1.3%
Cn1c(=O)c(-c2cccs2)nc2cnc(OCc3ccccc3)nc21,nt,nt,-12.2%,nt,nt
CC1CCc2nn(CC(=O)Nc3ccc(F)cc3F)cc2C1 (centres undefined),17.6%,39.8µM*,13.4%,-17.2,?
CCOc1cc(/C=N\NC(=O)c2ccc(NC(=O)C(C)(C)C)cc2)ccc1OC(=O)c1ccc(C)cc1,22.4%,-17.4%,-0.7%,-5.4,?
Cc1cccc(OCC(=O)NCC(=O)N/N=C/c2cc(Br)cc(Br)c2O)c1,?,-17.0%,-2.3%,-82.8*,-6.6%
C=CCn1c(C)cc(C(=O)CSc2nnc(-c3cccc(S(=O)(=O)N(CC)CC)c3)o2)c1C,8.91µM*,-5.1%,-15.9%,-12.6,6.3%
O=C(CCCN1C(=O)/C(=C/c2ccccc2Cl)SC1=S)N1CCCC1,?,126.9%,?,-109.0*,-12.1%
CC(C)C[C@@H](C(=O)NC1CC1)N1C(=O)N2CCc3c([nH]c4ccccc34)[C@@]2(C)C1=O,-28.8%,115.4%,-25.5%,13.6,5.9%
